Lamin A splicing – modulators of lamin A splicing; actives 0.01% (n = 200,000); Potency, µM (highest dose often 46.1 µM), without a hit: at the highest dose ratio change, negative = inhibition, most hits filed as inhibitors; AID 1487; HeLa LMNA splicing GFP/RFP minigene ratio, 48 h; active = well fitted inhibition curve with a large enough effect in the signal ratio, with a control signal flat, not every such curve was filed as active; inconclusive = small, poorly fitted or top-dose-only effect, or effect the other way, or a change in a side signal; the % refers to the signal ratio; also: % is scaled to controls: 0 for no effect and ±100 for the full control effect
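Read-out is the ratio of GFP to DsRed2 object intensity, acquired by 488 nm laser-scanning cytometry on HeLa lamin A-EGFP minigene reporter cells. Compound incubation 48 hrs at 37 °C in Opti-MEM with 2% FBS; DMSO 0.5% final.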
KDM4E inh – blocks human JMJD2E demethylase activity; B2RXH2; JMJD2E catalytic domain, FDH-coupled NADH fluorescence (FDH is formaldehyde dehydrogenase); Potency, µM (highest dose often 57.1 µM), without a hit: top-dose activity change, negative = inhibition, actives largely listed as inhibitors; actives 1.6% (n = 230,000);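 also: 0% = wells with enzyme and -100% = buffer wells without enzyme; nearly all actives have a fitted effect of over 50% in size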
HTT cytoprotect – cytoprotection in Huntington HTT-Q103 PC12 cell model; PC12 HTT-Q103 induced, cytoprotection, ATP luminescence, 40 h; actives 0.14% (n = 230,000); Potency, µM (highest dose often 56.4 µM), without a hit: cytoprotection (ATP increase), most hits filed as activators; active = well fitted curve in the direction sought with a large enough effect; inconclusive = small, poorly fitted or top-dose-only effect, or another doubt; inactive = no such curve, though single readings can be large; an effect the other way counts as inactive or inconclusive; also: % of control where 0% means no effect; nearly all actives have a fitted effect of over 45% in size
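Quantitative HTS on tebufenozide-induced (100 nM) PC12 cells expressing HTTQ103 exon 1–GFP; compounds tested as a concentration series; survival measured via cellular ATP.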
HPGD inh – inhibitors of human 15-hydroxyprostaglandin dehydrogenase (HPGD); purified HPGD, NADH fluorescence kinetic, PGE2 substrate; actives 4.3% (n = 150,000); P15428; Potency, µM, inactives show at the top dose activity change, negative = inhibition, hits mostly inhibitors; also: % is scaled to controls: 0 for no effect and ±100 for the full control effect
Target sequence (P15428 whole entry, looked up): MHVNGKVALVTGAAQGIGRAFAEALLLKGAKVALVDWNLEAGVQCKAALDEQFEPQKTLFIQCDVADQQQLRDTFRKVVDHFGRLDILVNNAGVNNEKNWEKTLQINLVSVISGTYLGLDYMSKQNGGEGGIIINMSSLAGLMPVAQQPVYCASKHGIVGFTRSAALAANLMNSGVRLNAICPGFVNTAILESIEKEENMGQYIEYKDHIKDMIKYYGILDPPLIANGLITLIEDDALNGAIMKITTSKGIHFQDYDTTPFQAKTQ
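NADH formation kinetics: reaction with 30 uM PGE2 and 1 mM NAD+ (final), 20 nM enzyme, Tris-HCl pH 8 with Tween 20, after 15 min compound preincubation at room temperature. Fluorescence change, last versus first of five reads.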
HttQ103 aggreg – mutant huntingtin aggregation inhibition | AID 1688 | actives 1.1% (n = 220,000) | PC12 HttQ103-GFP aggregates, Acumen cytometry, 40 h | Potency, µM (series often up to 46.1 µM), for inactives: at the top dose activity change, negative = inhibition, most hits filed as inhibitors; active = well fitted curve in the direction sought with a large enough effect; inconclusive = small, poorly fitted or top-dose-only effect, or another doubt; inactive = no such curve, though single readings can be large; an effect the other way counts as inactive or inconclusive; also: % is scaled to controls: 0 for no effect and ±100 for the full control effect; nearly all actives have a fitted effect of over 60% in size
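Using laser scanning cytometry, GFP-positive aggregates were counted after lysis of PC12 cells induced with 100 nM tebufenozide to express HTT exon 1 Q103–GFP. Compounds were tested in titration.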
ALDH1A1 inh – inhibitors of human aldehyde dehydrogenase 1A1. P00352. Purified ALDH1A1, NADH fluorescence, propionaldehyde substrate. actives 7.3% (n = 220,000). Potency, µM (titrated, usually from 75.3 µM), for the others: at the top dose activity, negative = inhibition, actives largely listed as inhibitors. AID 1030;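 also: plate controls were no enzyme wells and a reference inhibitor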
Target sequence (P00352 whole entry, looked up): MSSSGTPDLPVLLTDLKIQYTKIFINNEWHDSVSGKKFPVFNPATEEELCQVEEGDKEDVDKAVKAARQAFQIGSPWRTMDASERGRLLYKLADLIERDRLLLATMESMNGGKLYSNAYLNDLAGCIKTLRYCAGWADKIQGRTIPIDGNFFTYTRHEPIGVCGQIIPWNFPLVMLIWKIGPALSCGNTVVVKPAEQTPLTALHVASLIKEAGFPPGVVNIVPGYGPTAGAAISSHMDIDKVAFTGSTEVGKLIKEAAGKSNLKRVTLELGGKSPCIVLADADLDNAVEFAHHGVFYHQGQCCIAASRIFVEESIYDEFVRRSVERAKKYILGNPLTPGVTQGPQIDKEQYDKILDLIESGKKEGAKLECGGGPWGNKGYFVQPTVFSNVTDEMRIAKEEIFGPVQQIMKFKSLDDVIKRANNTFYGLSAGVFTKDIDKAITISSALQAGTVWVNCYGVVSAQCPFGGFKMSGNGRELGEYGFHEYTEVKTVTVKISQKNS
Starred values were filed as active, the others as inactive; ? = inconclusive; nt = no result given; ! = not confirmed by another sample; [ ] = remark or other dose. A selection: hits, their analogues and other compounds. The true share with any hit is near 9.2%. Unless noted, calls follow the shape of the dose curve; as a rule, active = well fitted inhibition curve with a large enough effect (not every such curve was filed as active); inconclusive = small, poorly fitted or top-dose-only effect, or another doubt; inactive = no such curve, though single readings can be large or run the other way. Potency is read from the fitted curve at half-maximal effect.

SMILES | Lamin A splicing | KDM4E inh | HTT cytoprotect | HPGD inh | HttQ103 aggreg | ALDH1A1 inh
O=C(c1ccc2c(c1)N(Cc1cccc(Cl)c1)C(=O)c1ccccc1S2)N1CCOCC1 | 9%[46 µM] | nt | nt | nt | nt | nt
COc1ccc(CNC(=O)Cc2csc3nc(-c4ccc(C)cc4)cn23)cc1 | 0%[46 µM] | nt | nt | nt | nt | nt
COCCNC(=O)Nc1ccc2c(c1)N(C)C(=O)CS2 | 12% | -7% | 25% | -7% | 18%[9.22 µM] | 22µM*
NC1=NC(=O)/C(=C\c2ccco2)S1 | nt | 22µM* | 10%[10 µM] | nt | -31%[9.22 µM] | nt
COc1cc(OC)c(NC(=O)C2CCN(S(=O)(=O)c3c(C)noc3/C=C/c3c(C)cc(C)cc3C)CC2)cc1Cl | 26%[46 µM] | nt | nt | nt | nt | nt
CCOc1ccc(/C=N/Nc2ccccn2)cc1OC | nt | -14% | -88% | nt | -2% | 5%
O=C(c1ccccc1F)c1cc2c(cc1[N+](=O)[O-])OCCO2 | 16%[46 µM] | 3% | -43% | nt | -15%[9.22 µM] | 11µM*
CCOC(=O)C(Oc1ccc(=O)n(-c2ccccc2)n1)C(C)=O (stereo not drawn) | -1% | 4% | 2% | -7% | -8%[9.22 µM] | 18µM*
O=C(NC1CCCC1)c1ccc(CNc2c(N3CCOCC3)c(=O)c2=O)cc1 | 11% | 1% | -23% | 7.9µM* | 32% | 5%
Cc1ccc2cccnc2c1 | nt | nt | 6.3µM* | -2% | nt | ?
CCCC(C)NC(=O)c1ccc(F)cc1 (stereo not drawn) | -5% | 1% | -13% | ? | -14% | 40µM*
Cc1c(N=C2C=C(Br)C(=O)C(Br)=C2)c(=O)n(-c2ccccc2)n1C | nt | -16% | 12%[10 µM] | nt | ? | 10µM*
COC(=O)CCC(=O)OC1(C)C(=O)C=C2C=C(C3CC3)N(CCCCO)C=C2C1=O (stereo not drawn) | 6%[9.22 µM] | 20µM*! | -18%[10 µM] | 1% | -13%[9.22 µM] | 8%[13.5 µM]
O=C(O)c1ccccc1CN1CCC[C@@H](C(=O)O)C1 | nt | nt | -13%[10 µM] | -5% | nt | 18%[13.5 µM]
CCCCC1=NN(C(=O)c2ccco2)C(O)(C(F)(F)F)C1 (stereo not drawn) | -7%[46 µM] | 2% | 11%[10 µM] | nt | 2%[9.22 µM] | 10%
CC(=O)NN1C(=O)/C(=C\c2ccc(Br)o2)SC1=S | ? | 0% | nt | ? | ? | ?
Cc1ccc(NC(=O)c2cc(NC(=O)c3ccccc3C(=O)O)ccc2N2CCCCC2)cc1 | nt | -2% | 4% | nt | 9%[9.22 µM] | -9%
CCOC(=O)c1cc(-c2ccccc2)sc1NC(=O)CC | ? | -2% | -8%[10 µM] | ? | -8% | ?
Cc1ccc2nc(N3C(=O)C(O)=C(C(=O)c4ccco4)C3c3cccs3)sc2c1 (stereo not drawn) | 1% | ? | -15% | 14µM* | -8% | ?
COc1ccc(CCN2C(=NC(=O)CCC(=O)O)SC3CS(=O)(=O)CC32)cc1OC (stereo not drawn) | 7% | -19% | -19% | -9% | 17% | 25µM*
CN(C)Cc1c(-c2ccc(Cl)cc2)nc2ccccn12 | nt | ? | -38% | nt | 0.032µM* | 4%
CN(Cc1ccon1)Cc1cn(Cc2ccccc2)nc1-c1ccc2c(c1)OCO2 | nt | 1% | 27%[10 µM] | nt | 4%[9.22 µM] | 0%
CCN(CC)C(=O)CSc1nc2cc3c(cc2c(=O)n1CCCCCC(=O)NCCc1ccc(OC)c(OC)c1)OCO3 | -14%[46 µM] | nt | nt | nt | nt | nt
CCc1nn2cc(C(=O)c3ccccc3O)cnc2c1-c1ccc(F)cc1 | ? | 3% | -23%[10 µM] | 16µM* | -15% | ?
COc1ccc(CCNC(=O)CCCCCN2C(=O)c3ccccc3C2=O)cc1 | 10% | -4% | -7% | -13% | 1% | ?
SMILES | Lamin A splicing | KDM4E inh | HTT cytoprotect | HPGD inh | HttQ103 aggreg | ALDH1A1 inh
Cc1ccc(C(=O)O/N=C(\c2ccccc2)c2cccnc2)cc1 | -14% | 6% | -2%[10 µM] | -8% | 12% | ?
CNc1ccc(Br)cc(C(=O)/C=C/c2ccc(OC)cc2)c1=O | 2% | 25µM* | nt | -25% | ? | 28µM*
Cc1ccc(CCNC(=O)Cn2cccc2)cc1 | -8% | -5% | 17%[10 µM] | 14µM* | 3% | -10%
COc1ccc(C2Nc3cc(OC)ccc3-n3cccc32)cc1 (stereo not drawn) | nt | ? | -16%[10 µM] | nt | -16%[9.22 µM] | nt
COc1cccc(C2NC(=O)NC(O)(C(F)(F)F)C2C(=O)c2cccnc2)c1OC (stereo not drawn) | 4% | -8% | -7% | 4% | -18% | 11µM*
O=c1oc2ccccc2c(N2CCCC2)c1CN1CCCC1 | ? | -9% | 5% | -26% | -1% | 14µM*
Cc1ccc(-n2ncc(C(=O)N3CCN(C4CCCCC4)CC3)c2C2CCN(C(=O)OC(C)(C)C)CC2)cc1 | 2%[46 µM] | nt | nt | nt | nt | nt
Clc1nssc1=Nc1ccc(Br)cc1 | nt | 11µM* | -101% | nt | ? | 1.8µM*
Cn1cc(-c2nc3cnc(Oc4cccc(Cl)c4)nc3n(C3CC3)c2=O)c2ccccc21 | 7% | nt | -3% | nt | nt | 9%
CCc1cccc2c3c([nH]c12)[C@@](CC)(CC(=O)O)OCC3 | 1% | 1%[25.5 µM] | 0%[17.1 µM] | -1% | -2% | -15%[20.9 µM]
CC(=O)Nc1ccc2c(c1)ncn2-c1ccc(C)cc1 | 0%[46 µM] | -1% | -7%[10 µM] | nt | 12%[9.22 µM] | 6%
CC(C)(NC(=O)c1cc(Cl)c2ccccc2c1O)C(=O)O | nt | ? | 0%[10 µM] | nt | -14%[9.22 µM] | nt
Cc1c(Br)c([N+](=O)[O-])nn1CCCC(=O)Nc1sc2c(c1C#N)CCC2 | ? | 5% | 10%[10 µM] | 13µM* | 3% | 10µM*
Cn1c(=O)c2c(n3cnnc13)-c1ccccc1CC21CCCC1 | ? | 0% | 18%[10 µM] | -11% | 1% | 11µM*
O=C(Nc1ccc(S(=O)(=O)NCCc2ccccc2)cc1)c1ccco1 | ? | 10% | -4% | -24% | 4% | ?
c1ccc(-c2nnc3ccc(N4CCCC4)nn23)cc1 | -17% | -3% | -1%[10 µM] | -10% | -19% | -1%
CCCC[C@H]1C[C@@H]1[C@@H]1N(P(=O)(c2ccccc2)c2ccccc2)[C@](CO)(c2ccccc2)CC12CC2 | nt | -7% | -207% | -15% | nt | -8%
C/C=C(\C)CN1CCN(c2cc(C)ccc2C)CC1 | 5% | 6% | -2% | -15% | ? | 16µM*

Screening results from PubChem BioAssay.
